Outcome data for 14 compounds are collected here from PubChem BioAssay AID434998 (Southern Research Specialized Biocontainment Screening …, 2010).

This test is described as follows: S. Typhi GFP reporter counter-screen inhibition, SAR follow-up, counter-screen for PhoP regulon inhibitor project, purified and synthesized compounds, round 3 (AID 434998). To be noted: S. typhi GFP reporter fluorescence, high Mg2+ counter-screen, 4 h; series mostly up to 150 µM. (The purpose of a counterscreen is to sort out artefacts and off-target activity.)

The source made the active and inactive calls. How the calls were made is not given here.

For `COc1ccccc1CNC(=S)Nc1ccncc1`, the compound was classed as inactive.

On to `N#Cc1ccc(NC(=S)NCc2ccc(Cl)cc2)cc1`, for which the outcome was inactive.

As for `S=C(NCCc1ccc(Cl)cc1)Nc1ccncc1`, the result was inactive.

Take `O=C(Nc1cccc(C(F)(F)F)c1)N1CCCN(Cc2ccccc2F)C1`: the compound was called inactive.

For `Cc1ccccc1CNC(=S)Nc1ccncc1`, the call was inactive.

As to `O=C(Nc1cccc(F)c1)N1CCCN(Cc2ccccc2F)C1`, the outcome was inactive.

Regarding `Cc1cccc(NC(=O)N2CCCN(Cc3ccccc3F)C2)c1`, the compound was called inactive.

With `O=C(Nc1ccc(Cl)cc1)N1CCCN(Cc2ccc(Br)cc2)C1`, the result was inactive.

As for `O=C(Nc1ccc(I)cc1)N1CCCN(Cc2ccccc2F)C1`, the compound was classed as inactive.

On to `O=C(Nc1cccc(I)c1)N1CCCN(Cc2ccccc2F)C1`, for which the outcome was inactive.

In the case of `N#Cc1ccccc1NC(=S)NCc1ccc(Cl)cc1`, the compound was called inactive.

On to `O=C(Nc1ccc(Cl)cc1)N1CCCN(Cc2ccccc2Br)C1`, for which the call was inactive.

Take `O=C1C2=C(Nc3ccccc3SC2c2cccc(I)c2)c2ccccc21` (centres undefined): the compound was called inactive.

`Cc1ccc(NC(=O)N2CCCN(Cc3ccccc3F)C2)cc1`: the compound was called inactive.
